Bioassay records (PubChem)
AMA1 RON2 block – inhibitors of Plasmodium falciparum AMA1-RON2 interaction | Potency, µM (doses to about 58.2 µM), hits mostly inhibitors | actives 0.2% (n = 360,000) | AlphaScreen AMA1-biotinylated RON2 peptide binding | AID 720542; further: nearly all actives have a fitted effect of over 45% in size
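AMA1 (3D7) with his tag at 25 nM final met compounds first, then biotinylated RON2 peptide at 25 nM; detection used donor plus acceptor beads, 10 µg/mL apiece, read by AlphaScreen after 30 min at room temperature.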
AmpC inh no detg – AmpC beta-lactamase inhibition without detergent; AID 485341; Potency, µM (highest dose often 57.1 µM), actives largely listed as inhibitors; actives 0.52% (n = 330,000); AmpC nitrocefin hydrolysis, absorbance 480 nm, 0.0001% Triton; further: nearly all actives have a fitted effect of over 20% in size
Target sequence (P00811 whole entry, looked up): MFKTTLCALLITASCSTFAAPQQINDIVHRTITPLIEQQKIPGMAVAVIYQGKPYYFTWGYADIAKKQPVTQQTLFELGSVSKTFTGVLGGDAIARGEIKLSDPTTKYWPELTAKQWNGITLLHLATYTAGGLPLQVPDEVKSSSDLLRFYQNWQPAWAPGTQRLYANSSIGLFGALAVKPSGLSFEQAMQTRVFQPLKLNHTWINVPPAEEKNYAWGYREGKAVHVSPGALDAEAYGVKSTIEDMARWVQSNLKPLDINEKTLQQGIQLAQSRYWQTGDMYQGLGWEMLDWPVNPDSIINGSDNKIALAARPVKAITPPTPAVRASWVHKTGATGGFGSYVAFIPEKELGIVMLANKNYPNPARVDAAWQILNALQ
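AmpC (5.3 nM in the dispensed reagent) in 20 mM phosphate pH 7.0 with 0.01% (detergent screen) or 0.0001% Triton X-100 was preincubated with compounds for 15 min at room temperature. Nitrocefin was then added from an 800 uM solution, and hydrolysis was followed at 480 nm.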
SARS PLpro yeast-1 – blocks SARS-CoV papain-like protease in a yeast assay; S. cerevisiae expressing SARS-CoV PLpro, growth rescue; Potency, µM (top dose mostly 32.9 µM), actives largely listed as activators; actives 0.19% (n = 330,000); AID 485353; calls by dose curve; further: nearly all actives have a fitted effect of over 55% in size
AmpC detergent – inhibitors of E. coli AmpC beta-lactamase with detergent; P00811; AmpC hydrolysis of nitrocefin, absorbance 480 nm, 0.01% Triton; Potency, µM (highest dose often 114 µM), hits mostly inhibitors; actives 0.041% (n = 370,000); AID 485294; further: nearly all actives have a fitted effect of over 25% in size
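20 mM phosphate pH 7.0 + 0.01% (detergent screen) or 0.0001% Triton X-100; 5.3 nM AmpC reagent; cpd preinc 15 min RT; nitrocefin (800 uM stock) to start; A480 q20 s × 4 min; Activity was normalised to no-enzyme and no-compound control wells.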
VACV Venus inh – inhibitors of vaccinia virus (Venus reporter) | Potency, µM (titrated, usually from 36.5 µM), hits mostly inhibitors | Vaccinia virus Venus reporter expression, fluorescence | actives 0.46% (n = 330,000); calls by dose curve; tested in A549 cells; further: nearly all actives have a fitted effect of over 30% in size
VACV mCherry inh – inhibitors of vaccinia virus infection (mCherry reporter signal); Vaccinia virus mCherry reporter infection, fluorescence; Potency, µM (doses to about 36.5 µM), most hits filed as inhibitors; actives 0.63% (n = 310,000); calls by dose curve; tested in A549 cells; further: nearly all actives have a fitted effect of over 35% in size
SARS PLpro yeast-2 – Validates SARS-CoV PLpro inhibitor hits in yeast | shares compounds with SARS PLpro yeast-1 | yeast expressing SARS-CoV PLpro, growth phenotype rescue | calls only | actives 19% (n = 1,000) | AID 652038; call rule not given here
Each line names hits and unclear results; the compound was inactive in the other large screens (follow-up assays come after a bar, where shown). Sampled rows, rich in hits. Any-hit rate of the full collection: about 1.3%. Unless noted, the call rests on the fitted dose curve; in most records, active means well fitted curve in the direction sought with a large enough effect; inconclusive means small, poorly fitted or top-dose-only effect, or another doubt; inactive means no such curve, though single readings can be large; an effect the other way counts as inactive or inconclusive.

O=C(N/N=C/c1ccncc1)c1cccs1	none (no result: VACV Venus inh, VACV mCherry inh)
O=C(N/N=C/c1cc2c3c(c1O)CCCN3CCC2)c1ccccc1O	AMA1 RON2 block inconclusive, SARS PLpro yeast-1 2.82µM, VACV Venus inh inconclusive, VACV mCherry inh inconclusive | SARS PLpro yeast-2 inconclusive
Cc1ccc(NC(=O)CSc2nnc(-c3ccco3)c(-c3ccco3)n2)cc1	SARS PLpro yeast-1 inconclusive, VACV Venus inh inconclusive, VACV mCherry inh inconclusive
Cc1ccc(Cl)cc1N1CCN(C(=O)c2cccn2-c2nnc(N3CCCCC3)s2)CC1	none (no result: AMA1 RON2 block, AmpC inh no detg, SARS PLpro yeast-1)
Cc1ccc(S(=O)(=O)NCCC(=O)NCc2ccc3c(c2)OCO3)cc1C	SARS PLpro yeast-1 16µM, AmpC detergent inconclusive | SARS PLpro yeast-2 inactive
COc1ccc(C(=O)NC(=S)NNC(=O)c2cnccn2)cc1OC	SARS PLpro yeast-1 3.98µM | SARS PLpro yeast-2 inconclusive
O=S(=O)(c1ccc2ccccc2c1)N(CC(O)CN1CCOCC1)c1ccccc1 (stereo not given)	SARS PLpro yeast-1 inconclusive (no result: VACV mCherry inh) | SARS PLpro yeast-2 inactive
Cc1ccccc1NC(=O)C1(C)Cc2ccccc2C(=O)O1 (stereo not given)	SARS PLpro yeast-1 inconclusive | SARS PLpro yeast-2 inconclusive
NC(=S)N/N=C/C=C/c1ccccc1	SARS PLpro yeast-1 1.6µM, VACV Venus inh 0.79µM, VACV mCherry inh 1µM | SARS PLpro yeast-2 active
Cc1ccc([N+](=O)[O-])cc1S(=O)(=O)Nc1cccc(-c2ccc(N3CCCC3)nn2)c1	SARS PLpro yeast-1 11µM | SARS PLpro yeast-2 inactive
CC(C)(C)C1CCc2sc(-c3nnc(CCl)o3)cc2C1 (stereo not given)	none (no result: VACV Venus inh, VACV mCherry inh)
CCCCNC(=S)NC(=O)c1ccccc1Br	SARS PLpro yeast-1 11µM | SARS PLpro yeast-2 active
Cn1c(=O)c(Cc2ccccc2)c(O)c2ccccc21	SARS PLpro yeast-1 10µM (no result: VACV Venus inh, VACV mCherry inh) | SARS PLpro yeast-2 inconclusive
O=C1CN(C(=O)COC(=O)c2ccccc2NCc2ccco2)c2ccccc2N1	none
NC(=S)N/N=C/c1ccc2ccccc2c1	SARS PLpro yeast-1 5.6µM, VACV Venus inh 1µM, VACV mCherry inh 0.35µM | SARS PLpro yeast-2 active
S=C(NNc1ccc2ccccc2c1)NC1CCCCC1	AMA1 RON2 block 15.8µM, AmpC inh no detg inconclusive (no result: SARS PLpro yeast-1) | SARS PLpro yeast-2 inconclusive
Cc1nccn1CCCN1C(=O)CNC1=S	SARS PLpro yeast-1 4.47µM | SARS PLpro yeast-2 inactive
Cc1ccccc1NC(=O)c1nc(S(=O)(=O)Cc2ccccc2F)ncc1Cl	none (no result: AMA1 RON2 block, AmpC inh no detg, SARS PLpro yeast-1, AmpC detergent)
Nc1ccc(C(=O)N/N=C/c2cn(Cc3ccc(F)cc3)c3ccccc23)cc1	none
CCCC(=O)Nc1cc(C(=O)O)ccc1Sc1ccccc1	none
CNC[C@@H]1Oc2ccc(NC(=O)Nc3c(C)noc3C)cc2CC(=O)N([C@H](C)CO)C[C@H]1C	SARS PLpro yeast-1 11µM (no result: AmpC detergent) | SARS PLpro yeast-2 inactive
CC(=NC(C)C)C1=C(O)CCC1=O	SARS PLpro yeast-1 inconclusive (no result: VACV mCherry inh) | SARS PLpro yeast-2 inactive
COc1cccc(C(CNC(=O)C2CCN(C(=O)Nc3ccccc3)CC2)N(C)C)c1 (stereo not given)	SARS PLpro yeast-1 inconclusive | SARS PLpro yeast-2 inactive
Cc1ccc(S(C)(=O)=O)cc1C(=O)OCC(=O)N(Cc1ccccc1)Cc1ccccc1	none (no result: VACV Venus inh, VACV mCherry inh)
O=C(NCc1cccc(Cl)c1)c1ccncc1	none (no result: VACV Venus inh, VACV mCherry inh)
CCc1cccc(CC)c1NC(=O)CN1C2CCCC1CC(NC(=O)Nc1cccc(OC)c1)C2 (stereo not given)	VACV Venus inh inconclusive, VACV mCherry inh inconclusive
O=C(N/N=C/c1ccc(-n2ccnc2)cc1)c1cccs1	SARS PLpro yeast-1 inconclusive | SARS PLpro yeast-2 inactive
Cc1cc(/C=C2/NC(=O)N(Cc3ccccc3F)C2=O)c(C)n1C(C)C	SARS PLpro yeast-1 inconclusive, VACV mCherry inh inconclusive | SARS PLpro yeast-2 inactive
COc1ccc(C(=O)NCCNC(=O)c2cnccn2)cc1OC	none
CN(C(=O)CSc1nnc(-c2cccnc2)n1-c1ccccc1F)C1CCS(=O)(=O)C1 (stereo not given)	none
CCN1C(=NCc2cccc(Cl)c2)N[C@@H](c2cccc(C(F)(F)F)c2)C(C(=O)OC)=C1C	VACV Venus inh inconclusive (no result: AMA1 RON2 block, AmpC inh no detg, SARS PLpro yeast-1, AmpC detergent)
